Test results: PubChem BioAssay (NCATS)
Results filed as inconclusive are left out. The source made the active and inactive calls. Calls follow the shape of the dose curve; as a rule, active = well fitted inhibition curve with a large enough effect; inconclusive = small, poorly fitted or top-dose-only effect, or effect the other way; inactive = no such curve, though single readings can be large or run the other way.

Assay: High Content Imaging Cell-Based qHTS for Inhibitors of the mTORC1 Signaling Pathway in MEF Cells (AID 2667);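 as to activity change, negative = inhibition: Tsc2-/- p53-/- MEFs stably re-expressing wild-type Tsc2 exposed 24 h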
Conditions: series mostly up to 38.3 µM; activity change, negative = inhibition: at the top concentration
Excerpt: NIH Molecular Libraries Probe Production Centers Network [MLPCN]
NIH Chemical Genomics Center [NCGC]
Assay Submitter (PI): Blenis, John; Hoffman, Greg; Harvard University
NCGC Assay Overview: The mammalian target of rapamycin (mTOR) is an intracellular serine/threonine kinase Aberrant regulation of mTOR signaling plays a causative role in a number of human diseases, including cancer, benign tumors such as lymphangioleiomyomatosis (LAM) and Tuberous Sclerosis Complex (TSC), and metabolic diseases such as diabetes and obesity. This project aims to identify inhibitors of ribosomal protein S6 (rpS6) phosphorylation. The phosphorylation of rpS6 is a key event downstream of mTOR activation. The assay uses a phospho-specific antibody of phospho-rpS6 to detect inhibitors of mTOR activation. Mutations in the Tsc1 and Tsc2 genes are the underlying genetic lesions responsible for TSC, causing constitutive activation of the mTORC1 pathway and leading to profound effects on cell metabolism. Aberrant metabolism in cancer has recently received significant attention as a target to develop therapeutic agents in the treatment of cancer.1 As Tsc2-/- cells have lost the ability to respond to energy and growth factor deprivation, these cells are unable to properly down regulate cellular biosynthetic processes in response to metabolic stress, and are thus extremely sensitive to glucose deprivation-induced death.2 A central goal of this project is to explore the unique cell survival and metabolic properties of cells with Tsc1 or Tsc2 by screening for compounds that selectively target the Tsc2-/- MEFs by screening both Tsc2-/- and WT MEF cell lines. We hope to better understand these aspects of TSC physiology in order to exploit them for therapeutic benefit.
NCGC IN Cell Assay Protocol:
For quantitative high throughput analysis of mTORC1 signaling, we developed a cell-based assay for immuno-fluorescence based detection of rpS6 phosphorylation on the Acumen Explorer that will be used a platform for the primary small molecule screen. Mouse embryonic fibroblasts (MEFs) are cultured in 1536-well plates using DMEM + 10% FBS. Twenty-four hrs after plating, test compounds (solubilized in DMSO) are delivered and incubated with the cells for 24 hrs at 37 degree Celsius. Following the incubation, media with compound is aspirated and the cells are fixed in 4% paraformaldehyde (PFA) containing PBS + 0.2% TX-100. Next, PFA is aspirated, cells are washed two times with PBS plus 0.2% TX-100 and the cells are blocked for 1 hr at room temperature (blocking buffer: LiCOR Blocking Buffer plus 0.2% TX-100). This is followed by aspiration and staining with Alexa-488 conjugated-phospho-rpS6 Ser235/236 antibody for 2 hours at room temperature (Cell Signaling Technology # 4803, 1:50 dilution in blocking buffer). Cells are washed two times with PBS plus 0.2% TX-100, and stained with 10 uM propidium iodide (PI) for 20-25 minutes for cell number measurement (1:500 dilution of Hoescht staining is also added for IN Cell imaging). Active wells which are selected (based on Acumen results) are imaged on the IN Cell 1000 (GE Healthcare) using the D360/40X and HQ480/40X excitation filters for the Hoechst and Alexa-488 cytoplasmic stains, respectively. The fluorescence emission filters used were HQ460/40M and HQ535/50M for the Hoechst and Alexa-488 cytoplasmic stains, respectively. The normalized phospho-S6 staining is calculated as the ratio of […] for the single concentration rapamycin control ([…] nM) and DMSO columns. […] Inhibition of the pathway is defined based on the normalized phospho-S6 intensity in rapamycin treated cells. Each treatment is reported as the % positive cells in the well, where thresholds are defined by selecting wells with the highest and lowest signal and differentiating between the % non-active and % active populations. […]
Potency is read from the fitted curve at half-maximal effect.

Compound	activity change, negative = inhibition	Potency
NCCCCCC(=O)O	-100% (inactive)	–
Nc1ccn([C@H]2CC[C@@H](CO)O2)c(=O)n1	-100% (inactive)	–
CCOC(=O)Nc1ccc(NCc2ccc(F)cc2)nc1N	-100% (inactive)	–
CC1COc2c(N3CCN(C)CC3)c(F)cc3c(=O)c(C(=O)O)cn1c23 (stereo not given)	-100% (inactive)	–
Cn1c(=O)c2[nH]cnc2n(C)c1=O	-100% (inactive)	–
O=C1Cc2cc(CCN3CCN(c4nsc5ccccc45)CC3)c(Cl)cc2N1	-100% (inactive)	–
Cc1ccc(C(=O)Nc2ccc(S(=O)(=O)O)c3cc(S(=O)(=O)O)cc(S(=O)(=O)O)c23)cc1NC(=O)c1cccc(NC(=O)Nc2cccc(C(=O)Nc3cc(C(=O)Nc4ccc(S(=O)(=O)O)c5cc(S(=O)(=O)O)cc(S(=O)(=O)O)c45)ccc3C)c2)c1	-100% (inactive)	–
CCC1(c2ccccc2)C(=O)NCNC1=O	-100% (inactive)	–
CN1C(C(=O)Nc2ccccn2)=C(O)c2ccccc2S1(=O)=O	-100% (inactive)	–
O=C1N(c2ccccc2)c2ccccc2C1(Cc1ccncc1)Cc1ccncc1	-100% (inactive)	–
NCCS(=O)(=O)O	-100% (inactive)	–
Cn1ccc2cc3c(cc21)CCN3C(=O)Nc1cccnc1	-100% (inactive)	–
COc1nc(C)nc(Cl)c1NC1=NCCN1	-100% (inactive)	–
CNCCCC12CCC(c3ccccc31)c1ccccc12	–	0.521 µM (active)
NC12CC3CC(CC(C3)C1)C2	-100% (inactive)	–
CCOC(=O)c1ncn2c1CN(C)C(=O)c1cc(F)ccc1-2	-100% (inactive)	–
NS(=O)(=O)c1cc2c(cc1Cl)NCNS2(=O)=O	-100% (inactive)	–
CS(=O)(=O)Nc1ccc([N+](=O)[O-])cc1Oc1ccccc1	-100% (inactive)	–
CN1C2CCC1CC(OC(=O)C(CO)c1ccccc1)C2 (stereo not given)	-100% (inactive)	–
CN1CCN(C2=Nc3cc(Cl)ccc3Nc3ccccc32)CC1	-100% (inactive)	–

Compound	activity change, negative = inhibition	Potency
Cc1cc(C(C)(C)C)c(O)c(C)c1CC1=NCCN1	-100% (inactive)	–
COc1ccc2c(c1)c(CC(=O)O)c(C)n2C(=O)c1ccc(Cl)cc1	-100% (inactive)	–
COc1ccc(C2CNC(=O)C2)cc1OC1CCCC1 (stereo not given)	-100% (inactive)	–
O=c1[nH]cc(F)c(=O)[nH]1	-100% (inactive)	–
Clc1ccc2nsnc2c1NC1=NCCN1	-100% (inactive)	–
CN(C)c1nc(N(C)C)nc(N(C)C)n1	-100% (inactive)	–
COC(=O)Nc1nc2ccc(C(=O)c3cccs3)cc2[nH]1	-100% (inactive)	–
OCCN(CCO)c1nc(N2CCCCC2)c2nc(N(CCO)CCO)nc(N3CCCCC3)c2n1	-100% (inactive)	–
Cn1cnc2c1c(=O)[nH]c(=O)n2C	-100% (inactive)	–
CN(C)CCOC(c1ccccc1)c1ccccc1	-100% (inactive)	–
CC#C[C@]1(O)CC[C@H]2[C@@H]3CCC4=CC(=O)CCC4=C3[C@@H](c3ccc(N(C)C)cc3)C[C@@]21C	–	11.7 µM (active)
Cn1c(=O)c2c(ncn2C)n(C)c1=O	-100% (inactive)	–
O=C(CCCN1CCC(O)(c2ccc(Cl)cc2)CC1)c1ccc(F)cc1	–	23.3 µM (active)
NCCc1cnc[nH]1	-100% (inactive)	–
CC(C(=O)O)c1cccc(C(=O)c2ccccc2)c1 (stereo not given)	-100% (inactive)	–
NC(=O)OCC(COC(N)=O)c1ccccc1	-100% (inactive)	–
CN(Cc1cnc2nc(N)nc(N)c2n1)c1ccc(C(=O)N[C@@H](CCC(=O)O)C(=O)O)cc1	-100% (inactive)	–
Nc1nnc(-c2cccc(Cl)c2Cl)c(N)n1	-100% (inactive)	–
CN1CCN2c3ccccc3Cc3ccccc3C2C1 (stereo not given)	-100% (inactive)	–
O=c1c(-c2ccc(O)cc2)coc2cc(O)cc(O)c12	-100% (inactive)	–
